This note sets out measurements from PubChem BioAssay (EPA / NIEHS).

Read-out in experiment [1]: UDP glucuronosyltransferase (UGT1A1), UGT1A1 (gene 54658)
Description: LTEA_HepaRG_UGT1A1: Life Technologies and Expression Analysis (LTEA) Assay for UDP glucuronosyltransferase (UGT1A1) using HepaRG (AID 2283538; active means hit-call score of the fitted dose curve at least 0.9, where 1 is the maximum; inactive means score below 0.9). The conditions noted are these: mRNA level, 48 h; actives raise or lower the signal. A digest of the protocol: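 Differentiated human HepaRG cells in serum-free induction medium were exposed in duplicate for 48 h to eight half-log concentrations up to 100 uM in 0.5% DMSO. UGT1A1 mRNA was quantified by TaqMan qRT-PCR, normalized to ACTB, GAPDH and POLR2A, and fitted bidirectionally against DMSO.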

Read-out in experiment [2]: UDP glucuronosyltransferase (UGT1A6), UGT1A6 (gene 54578)
The experiment is described as follows: LTEA_HepaRG_UGT1A6: Life Technologies and Expression Analysis (LTEA) Assay for UDP glucuronosyltransferase (UGT1A6) using HepaRG (AID 2283539; active means hit-call score of the fitted dose curve at least 0.9, where 1 is the maximum; inactive means score below 0.9). The note with it: mRNA level, 48 h; actives raise or lower the signal. In short, it runs like this: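 Measures mRNA change in HepaRG hepatic cells exposed 48 h to chemicals (eight-point, maximum 100 uM, 0.5% DMSO vehicle) in serum-free induction medium. Expression normalized to endogenous controls; DMSO served as negative control and baseline.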

Read-out in experiment [3]: X-box binding protein 1 (XBP1), XBP1 (gene 7494)
The experiment is described as follows: LTEA_HepaRG_XBP1: Life Technologies and Expression Analysis (LTEA) Assay for X-box binding protein 1 (XBP1) using HepaRG (AID 2283540; active means hit-call score of the fitted dose curve at least 0.9, where 1 is the maximum; inactive means score below 0.9). The note with it: mRNA level, 48 h; actives raise or lower the signal. In short, it runs like this:
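Eight concentrations (half-log, highest 100 uM, 0.5% DMSO) tested in duplicate on HepaRG cells over 48 h in serum-free induction medium; qRT-PCR of XBP1 normalised to ACTB, GAPDH, POLR2A.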

Experiment [4] is described as follows: LTEA_HepaRG_LDH_cytotoxicity: Cytotoxicity Assessment in the Life Technologies and Expression Analysis (LTEA) Assay (AID 2283563).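 On AC50: LDH activity released into spent culture medium as a marker of cell death.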 In short, it runs like this: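 Spent-medium LDH after 48 h chemical exposure of HepaRG cells in serum-free induction medium; eight concentrations, half-log dilutions from 100 uM, duplicate wells, fitted upward relative to 0.5% DMSO.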

Experiment [5] in a line: ATG_XTT_Cytotoxicity: Cytotoxicity Assessment in the Attagene TRANS-FACTORIAL HepG2 Assay (AID 2283584). A digest of the protocol: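 24 h chemical exposure of reporter-transfected HepG2; XTT signal loss vs DMSO indicates cytotoxicity.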
Experiment [6] in a line: TOX21_p53_BLA_p2_viability: Viability Assessment in the Tox21 HCT-116 p53 Agonism Beta-lactamase Assay, Phase 2 (AID 2283591).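 Further: compound exposure lasted 16 h at 37 °C; actives lower the ATP signal meaning cytotoxicity.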 A digest of the protocol: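 HCT116 p53-bla cells, 4000/well, dosed after 5 h plating (217-fold dilution of DMSO stocks) and incubated 16 h at 37C. Viability taken as cellular ATP by CellTiter-Glo luminescence after 30 min RT; signal loss marks cytotoxicity.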

The target in experiment [7] is Cellular tumor antigen p53 (Homo sapiens) (UniProt P04637). The experiment is described as follows: TOX21_p53_BLA_p2_ratio: Tox21 HCT-116 p53 Agonism Beta-lactamase Assay, Ratio, Phase 2 (AID 2283592). In short, it runs like this:
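Human colon HCT116 cells with an inducible p53 beta-lactamase reporter are exposed to test chemicals for 16 h at 37C. Reporter induction is read as the 460/530 nm emission ratio after CCF4-AM loading, normalized to DMSO.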

Experiment [8] in a line: TOX21_p53_BLA_p3_viability: Viability Assessment in the Tox21 HCT-116 p53 Agonism Beta-lactamase Assay, Phase 3 (AID 2283593).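 Further: cells exposed to compound for 16 h before reading.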 In short, it runs like this: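 HCT116 cells, 4000/well, dosed 5 h after plating by pin transfer (217-fold dilution from DMSO stock) and incubated 16 h at 37C, 5% CO2. Viability read as ATP luminescence with CellTiter-Glo after 30 min at room temperature.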

Experiment [9] addresses Cellular tumor antigen p53 (Homo sapiens) (UniProt P04637). The experiment is described as follows: TOX21_p53_BLA_p3_ratio: Tox21 HCT-116 p53 Agonism Beta-lactamase Assay, Ratio, Phase 3 (AID 2283596). A digest of the protocol:
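HCT116 p53-bla cells (4000/well) given compound in DMSO (217-fold dilution) after 5 h, incubated 16 h at 37C. CCF4-AM substrate 2 h at room temperature; 460/530 nm emission ratio, gain fitted against DMSO.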

Experiment [10] shares this target. Description: TOX21_p53_BLA_p5_ratio: Tox21 HCT-116 p53 Agonism Beta-lactamase Assay, Ratio, Phase 5 (AID 2283599). In short, it runs like this: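 HCT-116 p53-bla cells (4000/well) plated 5 h, dosed with compound (217-fold DMSO dilution) for 16 h at 37 C; CCF4-AM substrate 2 h at room temperature. Activity is the 460/530 nm emission ratio (405 nm excitation), fitted in gain-of-signal direction versus DMSO.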

Experiment [11] in a line: Tanguay_ZF_120hpf_MORT_legacy: (Legacy) Oregon State University Tanguay Lab 120 Hour Post-fertilization zebrafish Assay for Mortality (AID 2283633). In short, it runs like this:
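Single dechorionated Tropical 5D embryos were held with test chemical (0.64% DMSO final) from 6 to 120 hpf at 28C under foil. Deaths at 24 or 120 hpf were recorded as binary calls, analysed for increase over DMSO controls.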

Experiment [12] in a line: Tanguay_ZF_120hpf_AXIS_legacy: (Legacy) Oregon State University Tanguay Lab 120 Hour Post-fertilization zebrafish Assay for Body Axis Malformation (AID 2283635). In short, it runs like this: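 Each dechorionated embryo was exposed alone from 6 hpf, with DMSO at 0.64% (vol/vol) and trimethyltin chloride 5 uM as positive control. Axis malformation was recorded at 120 hpf unless the embryo had died.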

The nature of experiment [13]: Tanguay_ZF_120hpf_EYE_legacy: (Legacy) Oregon State University Tanguay Lab 120 Hour Post-fertilization zebrafish Assay for Eye Malformation (AID 2283636).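 Further: binary presence or absence of eye malformation scored by brightfield in 120 hpf larvae.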 In short, it runs like this:
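Dechorionated Tropical 5D zebrafish embryos, one per well from 6 hpf, static exposure to 120 hpf at 28C, 0.64% DMSO. Eye malformation scored present/absent by brightfield; dead embryos not scored.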

A short description of experiment [14]: Tanguay_ZF_120hpf_SNOU_legacy: (Legacy) Oregon State University Tanguay Lab 120 Hour Post-fertilization zebrafish Assay for Snout Malformation (AID 2283637). In short, it runs like this:
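Dechorionated tropical 5D wild-type zebrafish embryos exposed statically from 6 to 120 hpf at 28C, one per well, in 0.64% DMSO. Snout malformation scored as present/absent by brightfield at 120 hpf; dead embryos not scored.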

Experiment [15] can be described thus: Tanguay_ZF_120hpf_JAW_legacy: (Legacy) Oregon State University Tanguay Lab 120 Hour Post-fertilization zebrafish Assay for Jaw Malformation (AID 2283638). A digest of the protocol:
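Wild-type 5D embryos, chorion removed at 4 hpf, dosed singly from 6 hpf; 28C static, sealed, foil-covered, to 120 hpf. Endpoint: jaw defect yes/no (brightfield); mortality excludes scoring.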

The nature of experiment [16]: Tanguay_ZF_120hpf_OTIC_legacy: (Legacy) Oregon State University Tanguay Lab 120 Hour Post-fertilization zebrafish Assay for Otic Vesicle Malformation (AID 2283639). A digest of the protocol: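 Tropical 5D wild-type zebrafish embryos were exposed statically in sealed, foil-covered plates at 28C until 120 hpf, with 0.64% (vol/vol) DMSO final. Otic vesicle malformation was scored present/absent by brightfield microscopy, with DMSO as baseline.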

Experiment [17] can be described thus: TOX21_p53_BLA_p4_viability: Viability Assessment in the Tox21 HCT-116 p53 Agonism Beta-lactamase Assay, Phase 4 (AID 2283597).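 Further: hits lower the luminescence signal meaning cytotoxicity.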 A digest of the protocol: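 Luminescent ATP readout (CellTiter-Glo, 30 min, room temperature) in the same wells as the p53 bla ratio. HCT116 cells were treated for 16 h at 37C with DMSO-dissolved compounds.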
Experiment [18] is described as follows: TOX21_p53_BLA_p5_viability: Viability Assessment in the Tox21 HCT-116 p53 Agonism Beta-lactamase Assay, Phase 5 (AID 2283600). In short, it runs like this: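 Seeded cells (4000/well) settle 5 h before compound addition. Plates then incubate 16 h at 37C, receive FRET substrate for 2 h, and finally CellTiter-Glo, with luminescence measured after a 30 min room-temperature incubation.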

The target of experiment [19] is Cellular tumor antigen p53 (Homo sapiens) (UniProt P04637). Description: TOX21_p53_BLA_p4_ratio: Tox21 HCT-116 p53 Agonism Beta-lactamase Assay, Ratio, Phase 4 (AID 2283601). In short, it runs like this: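 HCT-116 p53 beta-lactamase reporter cells (4000/well) preincubated 5 h, then compound (217-fold dilution of DMSO stock) for 16 h at 37C. CCF4-AM substrate added 2 h at room temperature; 460/530 nm emission ratio fitted upward versus DMSO.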
Sequence of Cellular tumor antigen p53 (Homo sapiens) (P04637 whole entry, looked up): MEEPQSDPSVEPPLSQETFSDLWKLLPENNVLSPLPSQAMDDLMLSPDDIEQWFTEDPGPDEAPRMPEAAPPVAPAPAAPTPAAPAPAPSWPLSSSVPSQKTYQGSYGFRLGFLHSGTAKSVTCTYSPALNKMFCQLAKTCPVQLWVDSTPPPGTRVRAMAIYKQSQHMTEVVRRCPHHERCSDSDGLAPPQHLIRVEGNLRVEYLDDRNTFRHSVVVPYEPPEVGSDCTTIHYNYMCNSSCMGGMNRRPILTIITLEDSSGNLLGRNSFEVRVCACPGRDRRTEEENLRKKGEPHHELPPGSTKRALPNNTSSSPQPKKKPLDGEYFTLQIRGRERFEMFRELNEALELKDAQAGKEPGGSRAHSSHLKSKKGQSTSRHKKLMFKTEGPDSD

Experiment [20] in a line: Tanguay_ZF_120hpf_YSE_legacy: (Legacy) Oregon State University Tanguay Lab 120 Hour Post-fertilization zebrafish Assay for Yolk Sac Edema (AID 2283634). A digest of the protocol: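 Single dechorionated embryos were held in sealed plates at 28C with test chemical (0.64% DMSO final) from 6 hpf until 120 hpf. Edema of the yolk sac was then recorded as a binary endpoint; non-mortality endpoints were skipped for dead embryos.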

As usually defined, the AC50 is the midpoint of the concentration-response curve, whichever way the signal moves.

Values joined by “and” are separate entries in the source; they are usually repeats but may differ in a detail not shown here. Identical values can stand only once. Inconclusive results are not listed. Active and inactive are the calls of the source. How the source made its calls, unless noted: active means hit-call score of the fitted dose curve at least 0.9, where 1 is the maximum; inconclusive means response in the unintended direction; inactive means score below 0.9.

`CCOCCOCCO`: the outcome in [1], in [2], in [3], in experiment [4], in experiment [5] and in [6] was inactive. Besides, the result in experiment [7], in experiment [8], in experiment [9], in experiment [10], in experiment [11] and in experiment [12] was inactive. The outcome in experiment [13], in experiment [14], in experiment [15] and in experiment [16] was inactive.
With `O=C1OC(c2ccc(O)cc2)(c2ccc(O)cc2)c2ccccc21`, the AC50 in [1] is 82 µM (active); in experiment [2], 72.6 µM (active). Also, the result in [3], in experiment [4], in [5], in [6], in [7] and in experiment [8] was inactive. For the same compound, the result in experiment [9], in experiment [17], in experiment [10], in experiment [18], in experiment [19] and in experiment [11] was inactive. Besides, the compound was called inactive in experiment [20], in experiment [12], in [13], in experiment [14] and in experiment [15].
Consider `CC1(C)C(=O)NC(=O)N1CO`, for which the compound was called inactive in experiment [1], in [2], in experiment [3], in experiment [4], in experiment [5] and in experiment [6]. In addition, the outcome in experiment [9], in [10], in experiment [18], in experiment [11], in experiment [20] and in experiment [12] was inactive. For the same compound, the compound was called inactive in experiment [13], in [14], in [15] and in experiment [16].
`COC(=O)[C@H]1[C@H]2C[C@@H]3c4[nH]c5cc(OC)ccc5c4CCN3C[C@H]2C[C@@H](OC(=O)c2cc(OC)c(OC)c(OC)c2)[C@@H]1OC`: the AC50 is 66.1 µM (active) in experiment [1], 55.3 µM (active) in [2], 42.2 µM (active) in experiment [3] and 30.3 µM (active) in [4]. Also, the call in experiment [5], in experiment [6], in experiment [7], in experiment [8], in experiment [9] and in [17] was inactive. Also, the outcome in experiment [10], in experiment [18], in [11], in experiment [20], in experiment [12] and in experiment [13] was inactive. Also, the result in experiment [14], in experiment [15] and in experiment [16] was inactive.
For the compound `CCCCC(CC)COC(=O)CCCCCCCC(=O)OCC(CC)CCCC` (configuration not stated), the call in experiment [1], in experiment [2], in experiment [3], in [4], in [5] and in [6] was inactive. Further, the result in [7], in experiment [8], in experiment [9], in [17], in experiment [10] and in experiment [18] was inactive. Also, the compound was classed as inactive in [11], in [20], in experiment [13], in [14], in experiment [15] and in experiment [16].
With `Nc1nc(Cl)nc2c1ncn2[C@H]1C[C@H](O)[C@@H](CO)O1`, the AC50 was 1.66 µM (active) in [1]; 2.42 µM (active) in experiment [2]; 1.56 µM (active) in experiment [3]; 8.62 µM (active) in experiment [4]; 271 nM (active) and 790 nM (active) in [7]; 468 nM (active) and 960 nM (active) in experiment [9]. The AC50 in experiment [10] was 455 nM (active) and 793 nM (active). Besides, the compound was classed as inactive in experiment [5], in experiment [6], in experiment [8], in [17], in [18] and in [11]. The result in [20], in [12], in experiment [13], in [14], in experiment [15] and in [16] was inactive.
